For eight compounds, cell number and H1.0 immunofluorescence intensity results are on record in the supplement of paper PMC7156485.

± gives the standard deviation of the averaged measurements.

Holding throughout (details): concentration: 10 µM; 24 h
For assay [1], the system named is HCC1569. In words: cell number relative to DMSO (% of DMSO); higher = more cells (less growth inhibition / toxicity). The procedure, abridged: (§1)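 H1.0 nuclear intensity or cell number is stated as percent of the plate control, based on the median of replicates, and HCC1569 values were smoothed for positional effects. These came from HCC1569 and TDF cells treated with compounds at 10 µM for 24 h at 37 °C in triplicate, then fixed in 3.7% formaldehyde and stained with a rabbit anti-H1.0 antibody, an AlexaFluor 647 secondary and DAPI.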

Assay [2] deals with TDF. The description is as above. The procedure, abridged:
as §1

Assay [3] has as its system TDF. In words: H1.0 immunofluorescence intensity relative to DMSO (% of DMSO); higher = stronger H1.0 induction, active = 120 or more. The procedure, abridged: as §1
Assay [4] deals with HCC1569. Description: H1.0 immunofluorescence intensity relative to DMSO (% of DMSO); higher = stronger H1.0 induction, active = 140 or more. The procedure, abridged: as §1
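Throughout, for H1.0 immunofluorescence intensity relative to DMSO: TDF is a line of transformed human dermal fibroblasts of mesenchymal origin.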
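Throughout, for cell number relative to DMSO: TDF denotes transformed human dermal fibroblasts of mesenchymal origin.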

As to `O=C(Nc1cccc(Nc2nccc(Nc3cccc(C(F)(F)F)c3)n2)c1)C1CC1` [Aurora Kinase Inhibitor III], the cell number in assay [1] was found to be 63 ± 1.4; in assay [2] it was 35.8 ± 3.4. In addition, the values for the H1.0 immunofluorescence intensity in assay [3] and in assay [4] were 129 (active) and 247 (active), respectively.
For `Cn1c(=O)c2c(nc(C=Cc3cccc(Cl)c3)n2C)n(C)c1=O` [8-(3-Chlorostyryl)caffeine] the same measures were 106, 94.1, 100 (inactive) and 99.1 (inactive).
Turning to `COc1cc2c(cc1OC)-c1cc(=Nc3c(C)cc(C)cc3C)n(C)c(=O)n1CC2.Cl` [Trequinsin hydrochloride], the cell number came out at 96.4 in assay [1] and 111 in assay [2]. In addition, the H1.0 immunofluorescence intensity is 85 (inactive) in assay [3] and 101 (inactive) in assay [4].
As for `O=C(O)Cc1c[nH]c2ccc(O)cc12` [(5-hydroxy-3H-indol-3-yl)acetic acid], the cell number is 105 in assay [1] and 94.7 in assay [2]. The H1.0 immunofluorescence intensity was 94.7 (inactive) in assay [3] and 103 (inactive) in assay [4].
With `CCCCCC=CCC=CCCCCCCCCCCCC(=O)O` [13(Z),16(Z)-Docosadienoic acid], the cell number in assay [1] worked out at 100; in assay [2], 109. The values for the H1.0 immunofluorescence intensity in assay [3] and in assay [4] were 104 (inactive) and 89.9 (inactive), respectively.
For the compound `CCCCCCCCC=CCCCCCCCCCCC(=O)O` [12(Z) Heneicosenoic acid], the cell number in assay [1] was found to be 103; in assay [2], 98. Besides, the H1.0 immunofluorescence intensity in assay [3] is 95.5 (inactive); in assay [4], 115 (inactive).
For `COC(=O)c1c(-c2cc(OC)c(OC)c(OC)c2)c2ccnc(OCc3ncccn3)c2c(=O)n1Cc1ccnc(C)c1.Cl`, the cell number amounted to 100 in assay [1] and 110 in assay [2]. The figures for the H1.0 immunofluorescence intensity in assay [3] and in assay [4] were 94.3 (inactive) and 95.2 (inactive), respectively.
For `O=C(Nc1ncc([N+](=O)[O-])s1)c1ccc([N+](=O)[O-])c(Cl)c1` [3-chloro-4-nitro-N-(5-nitrothiazol-2-yl)benzamide] the same measures were 84.1, 83.6, 108 (inactive) and 122 (inactive).
